Out of some 69,000 compounds screened, about 8,600 (12%) showed an effect of 50% or more. The list comes from a sample in which strong results are over-represented; it also holds similar structures and randomly drawn compounds.

For this test, the system named is Plasmodium berghei. In words: Screen against P. berghei liver stage (PbLuc), transformed with Luciferase, at 10uM. Type of test: functional, HepG2. The settings on record: tested at 10 uM.
Turning to `Cn1cc(CN2CCCC(CCc3ccc(F)c(F)c3)C2)cn1` (stereo not given), the INHIBITION was 38.6%.
The same measure for `O=C(CN1CCCC(c2ccn[nH]2)C1)Nc1nc2c(s1)CCCC2` (stereo not given): 86.9%; for `CC(NC(=O)NCc1ccc(Cl)cc1)c1ccccn1` (stereo not given): 13.5%; for `CS(=O)(=O)N1CCC(Oc2ccc(C(=O)NC3CCCC3)cc2Cl)CC1`: -14.5%.
With `CC(=O)Nc1nc(-c2ccccc2)c[nH]1` the figure was 58.1%.
The same measure for `Cc1noc(-c2ccc(N3CCCC(C(=O)O)C3)nc2)n1` (stereo not given): -19.2%.
For the molecule `COc1cccnc1-c1ccc(F)c2c1OC(CN)C2` (stereo not given), the INHIBITION was -66.7%.
The same measure for `Cc1nn(C)c2c(=O)n(Cc3ccc(F)cc3)nnc12`: -10.77%.
With `NC(=O)C(CNC(=O)COCC(F)(F)F)Cc1ccc(F)cc1` (stereo not given) the figure was 17.4%; with `O=C1OCCN1CCSc1nnnn1CC(F)(F)F`, 42.4%.
With `CC1CCN(c2cncc(CCC3CCCN3)n2)CC1` (stereo not given) the figure was 35.8%.
Take `COCCN1CCn2cc(CNC(=O)c3cnn(C)c3)nc2C1`: the INHIBITION is on record as 16.8%.
The same measure for `Cc1cccc(OC2CCN(c3ncc(C#N)cc3Cl)CC2)n1`: 12.4%; for `Cc1cccc(CN2CCC3(CCCN(CC(=O)N(C)C)C3)C2)n1` (stereo not given): 51.2%; for `CC(c1nc(C2CC2)no1)N(C)Cc1cccc(F)c1` (stereo not given): 53.4%.
The same measure for `Cn1nc(C2CC2)cc1C(=O)N1CCC(c2nnsc2S(C)(=O)=O)CC1`: 18.14%; for `c1ccc(CO[C@@H]2CO[C@@]3(CCN(Cc4ccccn4)C3)C2)nc1`: 1.58%; for `CC(C)(C)c1nc(CC(=O)N2CCCC(n3cncn3)C2)cs1` (stereo not given): 47.65%.
Take `CCc1nnc(Nc2cccc(C3CCN(C)CC3)n2)s1`: the INHIBITION was determined as 12.3%.
With `O=S(=O)(C1CC1)N1Cc2[nH]nc(COCC3CC3)c2C1` the figure was 36.4%; with `O=C(Cc1ccccn1)N1CCN2C[C@H](Oc3cncnc3)C[C@H]2C1`, 67.2%.
With `CCCc1noc(-c2cn(CC(=O)N(CC)CC)nn2)n1` the figure was -51.7%; with `Cc1ccnc(NC(=O)CCNC(=O)c2ccccc2Cl)c1`, 30.2%; with `CC(=O)N1CCN(CCNc2snc(Cl)c2C#N)CC1`, -4.93%.
Take `CC(C)CN1CCc2[nH]cnc2C12CCN(C(=O)c1ccccn1)CC2`: the INHIBITION is 55%.
The same measure for `O=C(CSC1=NS(=O)(=O)c2cc(F)ccc2N1)Nc1cccc(Cl)c1`: 16.6%; for `CCn1nc(C)c(NC(=O)CN2CC[C@H](CO)[C@@H](O)C2)c1C`: 10.6%; for `CN(c1ncnc2ccccc12)C1CCCN(c2cccnn2)C1` (stereo not given): 52%.
The same measure for `CCN(CC)C(=O)CN1CCC(c2nc(C)c3c(n2)N(C)CCC3)CC1`: 8.12%.
The same measure for `Cc1ccc(CN2CCC3(CC2)CCN(C(=O)c2cccn2C)C3)cc1`: 6.27%.
In the case of `O=C(NCc1ccccn1)c1cc2n(n1)CCNC2`, the INHIBITION is listed as -54.5%.
The same measure for `CC(C)OCCOCc1cccc(NC(=O)NCc2ccccn2)c1`: 0.139%.
The same measure for `Cc1nccn1CC1CCN(C(=O)Cc2ccccc2)CC1`: 65.9%; for `CCNC(=O)[C@@H]1C[C@@H](NC(=O)c2cccn2C)CN1CCCSC`: -7.7%.
For `CC(Nc1cnn(C)c(=O)c1Cl)c1ccc(F)c(F)c1` (stereo not given), the INHIBITION turned out to be 68.9%.
The same measure for `Cc1ccc(CN(C)C(=O)CNC(=O)N2CCc3ccccc3C2)o1`: -1.45%.
As for `O=C(CCc1nc2cccnc2[nH]1)Nc1ccc2c(c1)NC(=O)CO2`, the INHIBITION was 14.8%.
The same measure for `CC(=O)NC1CCN(c2nc(N(C)C)nc3c2CCN(C(C)=O)C3)CC1`: 58.9%.
The same measure for `Cc1noc(C2CCCN(C(=O)CCCNc3ncccn3)C2)n1` (stereo not given): 8.535%; for `CC(C)c1nsc(N2CCOCC2)n1`: 7.3%.
`Cc1noc(C)c1CN(C)C(=O)C1CCCc2ccccc21` (stereo not given): the INHIBITION is given as 26.6%.
With `CCc1n[nH]c(C2CN(C(=O)c3nc(C)n4ccccc34)CCO2)n1` (stereo not given) the figure was 17.8%; with `CC(NC(=O)c1cccs1)(C(N)=O)c1cccc(C(F)(F)F)c1` (stereo not given), 62%.
The same measure for `Cc1cc(CN2C[C@@H]3CC[C@H]2CN(Cc2c(C)noc2C)C3)ccc1F`: -63.6%; for `CC(C)OCCOCc1cccc(NC(=O)NCc2cnn(C)c2)c1`: 50.4%.
With `CCC[C@H]1CN(S(=O)(=O)c2c(C)noc2C)C[C@@H]1N` the figure was -28.9%; with `CCc1nnc2n1CCN(C(=O)c1cc3cc(C)ccc3[nH]1)C2`, 10%; with `NCC1CCCCN1C(=O)Cc1cccc(Br)c1` (stereo not given), -0.159%.
As to `Cc1cc(S(=O)(=O)N(CCO)C2CC2)ccc1F`, the INHIBITION is 26.1%.
With `CCS(=O)(=O)NCCCNCc1c(C)nn(C)c1N(C)C` the figure was 23.25%; with `CN(C)C(=O)N1Cc2nnn(C)c2C(COCC2CC2)C1` (stereo not given), 41.8%.
With `CN1CCC(NC(=O)Nc2ccc(Cl)c(F)c2)C1=O` (stereo not given) the figure was -6.39%.
With `Cc1ncsc1C(=O)N1CCN(Cc2cscn2)CC1` the figure was 16%.
As for `Cc1nnc2n1CCN(C(C(=O)N1CCCCC1)c1ccccc1)C2` (stereo not given), the INHIBITION is recorded as 11.15%.
With `CNC(=O)[C@@H]1C[C@@H](N)CN1C1CCN(Cc2ccccn2)CC1` the figure was 27.6%.

Values taken from ChEMBL document CHEMBL4513216, “Probing the Open Global Health Chemical Diversity Library for Multistage-Active Starting Points for Next-Generation Antimalarials” (ACS Infect Dis, 2020).
